A selection: hits, their analogues and other compounds. The true share with any hit is near 2.8%.
MITF TRPM1 inh: MITF TRPM1 promoter inhibition in SK-MEL-5 cells | SK-MEL-5 TRPM1 promoter luciferase, 24 h | inhibition, % at 12.5 µM | actives 0.83% (n = 330,000) | AID 488899;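 active = mean inhibition across replicates of 60% or more, whatever share of single replicates reaches that level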
KKLEB cytotox: counter-screen for CF NF-kB inhibitors: cytotoxicity; AID 602141; KKLEB CF airway cells viability, ATPlite luminescence, overnight; active compounds read low; cells stimulated with P. aeruginosa culture filtrate; activity change (cytotoxicity), % at 5 µM; actives 0.36% (n = 360,000);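 active = corrected activity change at or below -50% at 5 µM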
Shn3 inh set2: reduces Shn3 3'UTR luciferase signal in osteoblasts | Clone20 osteoblast Shn3 3'UTR firefly luciferase, 24 h | inhibition, % at 12.5 µM | actives 0.52% (n = 360,000);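 active = mean inhibition of at least 75% with every replicate also reaching 75%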;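 also: 0% = median of neutral control wells and 100% = pilot-screen positive control compound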
HIF-2a block: blocks HIF-2a reporter activity. 786-0 RCC cells HIF-2a reporter, luciferase luminescence, overnight. inhibition, % at 18.8 µM. actives 0.72% (n = 360,000);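 active = inhibition of the luminescence signal of 40% or more relative to plate controls, in a single-dose primary screen at 18.75 µM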
Peg3 promoter: reduces Peg3 promoter-driven luciferase expression in HeLa. HeLa PEG-Prom luciferase reporter, luminescence, overnight. inhibition, % at 20 µM. actives 1.7% (n = 360,000). AID 588405;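 active = inhibition of at least 50% at 20 µM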
CF NFkB block: cystic fibrosis NF-kB activation inhibition | KKLEB NF-kB-GFP reporter, PAF-induced, GFP fluorescence overnight | inhibition, % at 5 µM | actives 0.86% (n = 360,000) | AID 588850;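 active = at least 50% inhibition at 5 µM, scaled per plate between neutral and stimulator controls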;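 also: PAF is a Pseudomonas aeruginosa culture filtrate used as stimulus; plate controls were PAF-stimulated DMSO wells for no effect and unstimulated DMSO wells for full effect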
* = called active by the depositor; ! = not active in a repeat.

How did O=C(CCc1nnc(CCc2c[nH]c3ccccc23)o1)NC1CCC1 do in these assays?
MITF TRPM1 inh: -42.8; KKLEB cytotox: 6.6; Shn3 inh set2: -76.7; HIF-2a block: -282.0; Peg3 promoter: -240.1; CF NFkB block: -11.6

How did Cc1ccc(N=Nc2ccc3ccccc3c2O)cc1 do in these assays?
MITF TRPM1 inh: 20.8; KKLEB cytotox: -63.4*; Shn3 inh set2: 10.2; HIF-2a block: -6.9; Peg3 promoter: 6.3; CF NFkB block: 3.8

What do the screens show for `O=C(NC(c1ccc(-c2ccccc2)cc1)c1cnccn1)C1CCN(Cc2ccc(Cl)c(Cl)c2)CC1` (stereo not given)?
KKLEB cytotox: -13.8; Shn3 inh set2: -5.6; HIF-2a block: -11.4; Peg3 promoter: 26.5; CF NFkB block: 3.5

What do the screens show for `Cc1[nH][nH]c(=O)c1C(c1c(C)[nH][nH]c1=O)c1cn(Cc2ccc(F)cc2)c2ccccc12`?
MITF TRPM1 inh: 22.4; KKLEB cytotox: -14.4; Shn3 inh set2: -1.8; HIF-2a block: 10.5; Peg3 promoter: 63.8*; CF NFkB block: 14.8

How did O=C1C(Cl)=C(NCCc2ccccc2)C(=O)c2ccccc21 do in these assays?
MITF TRPM1 inh: inconclusive; KKLEB cytotox: 3.7; Shn3 inh set2: 28.0; HIF-2a block: -56.6; Peg3 promoter: 62.8*; CF NFkB block: 41.8

How did NC(Cc1ccc(C(F)(F)F)cc1)c1csc(NC(=O)Nc2ccccc2)n1 (stereo not given) do in these assays?
KKLEB cytotox: -8.9; Shn3 inh set2: -4.7; HIF-2a block: 7.2; Peg3 promoter: 93.7*; CF NFkB block: 6.1

Results for CC(CC(=O)N(CCC1=CCCCC1)c1c(N)n(Cc2ccccc2)c(=O)[nH]c1=O)c1ccccc1 (stereo not given) ?
MITF TRPM1 inh: inconclusive; KKLEB cytotox: 4.7; Shn3 inh set2: 19.1; HIF-2a block: -6.2; Peg3 promoter: 87.1*; CF NFkB block: -11.8

What do the screens show for `COc1ccc(CCNC(=O)c2cc([N+](=O)[O-])ccc2N2CCOCC2)cc1`?
MITF TRPM1 inh: -4.1; KKLEB cytotox: 0.2; Shn3 inh set2: 7.5; HIF-2a block: 0.0; Peg3 promoter: 18.6; CF NFkB block: 3.0

How did CC(OC(=O)CC1CCCCC1)C(=O)Nc1ccc(F)cc1 (stereo not given) do in these assays?
MITF TRPM1 inh: 10.2; KKLEB cytotox: 7.4; Shn3 inh set2: 39.6; HIF-2a block: -0.1; Peg3 promoter: 4.2; CF NFkB block: -3.7

Results for FC(F)Sc1ccc(NC(=S)NCc2ccccc2)cc1 ?
MITF TRPM1 inh: -13.7; KKLEB cytotox: -3.8; Shn3 inh set2: 3.4; HIF-2a block: -113.6; Peg3 promoter: -47.4; CF NFkB block: -6.3

How did Cc1ccc(NN2C(=O)C=C(c3ccc(Cl)cc3)C2=O)cc1 do in these assays?
MITF TRPM1 inh: 18.6; KKLEB cytotox: -10.7; Shn3 inh set2: 99.2*; HIF-2a block: 4.1; Peg3 promoter: 105.5*; CF NFkB block: 37.2

Results for CC(C(=O)NCc1ccco1)n1ccc2cc(S(=O)(=O)N3CCCCC3)ccc21 (stereo not given) ?
MITF TRPM1 inh: 2.2; KKLEB cytotox: -17.2; Shn3 inh set2: 11.7; HIF-2a block: 1.8; Peg3 promoter: 0.1; CF NFkB block: 35.9

How did S=C(Nc1cccc(Cl)c1)N(CCCN1CCCC1)Cc1cccn1Cc1ccc(Cl)cc1 do in these assays?
MITF TRPM1 inh: 30.6; KKLEB cytotox: -33.8; Shn3 inh set2: 52.3; HIF-2a block: 8.5; Peg3 promoter: 100.1*; CF NFkB block: 38.2

What do the screens show for `Nc1ccc(S(=O)(=O)c2ccccc2)nc1`?
KKLEB cytotox: 0.7; Shn3 inh set2: -22.7; HIF-2a block: 13.4; Peg3 promoter: 11.1; CF NFkB block: 13.0

What do the screens show for `CC(Oc1ccccc1)C(=O)N1CCN=C1SCc1ccc(F)cc1` (stereo not given)?
MITF TRPM1 inh: -1.0; KKLEB cytotox: -7.0; Shn3 inh set2: -4.1; HIF-2a block: 1.8; Peg3 promoter: 6.5; CF NFkB block: 16.4

Results for CCOc1ccc(NC(=O)CN(C)CC(=O)Nc2ccc(F)c(F)c2F)cc1OCC ?
MITF TRPM1 inh: 1.7; KKLEB cytotox: 0.6; Shn3 inh set2: -12.5; HIF-2a block: 16.9; Peg3 promoter: 17.6; CF NFkB block: -18.6

How did CC1=C(/C=C/C(C)=C/C=C/C(C)=C/C(=O)Nc2ccc(O)cc2)C(C)(C)CCC1 do in these assays?
MITF TRPM1 inh: -2.9; KKLEB cytotox: -8.7; Shn3 inh set2: 58.0; HIF-2a block: 11.2; Peg3 promoter: 61.2*!; CF NFkB block: 3.5

Results for O=c1[nH]c(=O)n(Cc2ccccc2)c2c1C(C(F)(F)F)(C(F)(F)F)N=C(c1ccco1)N2 ?
MITF TRPM1 inh: 2.5; KKLEB cytotox: -7.1; Shn3 inh set2: 5.6; HIF-2a block: 9.4; Peg3 promoter: 23.9; CF NFkB block: -3.0

How did COc1ccccc1OC(=O)c1cc2ccccc2oc1=O do in these assays?
MITF TRPM1 inh: -8.7; KKLEB cytotox: 3.5; Shn3 inh set2: 1.5; HIF-2a block: 8.2; Peg3 promoter: -4.3; CF NFkB block: -7.6

Results for O=C1N/C(=C/c2ccc(N3CCOCC3)o2)C(=O)N1c1ccccc1 ?
MITF TRPM1 inh: -18.7; KKLEB cytotox: 9.1; Shn3 inh set2: 91.6*; HIF-2a block: 18.6; Peg3 promoter: -8.4; CF NFkB block: -20.4

What do the screens show for `CCCCC(CC)COC(=O)CCCCC(=O)OCC(CC)CCCC` (stereo not given)?
MITF TRPM1 inh: 4.3; KKLEB cytotox: -14.0; Shn3 inh set2: -17.2; HIF-2a block: 15.1; Peg3 promoter: 3.4; CF NFkB block: 4.5

How did Cn1nc(C2CC2)cc1NC(=O)C1(C)CCN1C(=O)CCc1ccccc1 (stereo not given) do in these assays?
KKLEB cytotox: -9.3; Shn3 inh set2: 2.5; HIF-2a block: 4.5; Peg3 promoter: 3.6; CF NFkB block: 24.0

What do the screens show for `COc1cccc(/C=N/NC(=O)c2cc3cc([N+](=O)[O-])ccc3s2)c1O`?
MITF TRPM1 inh: 76.8*; KKLEB cytotox: -12.1; Shn3 inh set2: 91.4*; HIF-2a block: 14.1; Peg3 promoter: 83.7*; CF NFkB block: -29.4

What do the screens show for `S=C(NCCc1ccccc1)Nc1cccc2cnccc12`?
MITF TRPM1 inh: 22.6; KKLEB cytotox: 5.5; Shn3 inh set2: 89.3*; HIF-2a block: -29.8; Peg3 promoter: -18.9; CF NFkB block: 3.9

How did Cc1cc(C)c(S(=O)(=O)/N=C2/C=C(Sc3ncn[nH]3)C(=O)c3ccccc32)cc1C do in these assays?
MITF TRPM1 inh: 89.1*; KKLEB cytotox: -59.0*; Shn3 inh set2: 93.8*; HIF-2a block: 68.1*; Peg3 promoter: 106.0*; CF NFkB block: 76.7*

How did C[C@]12C=CC(=O)C=C1CC[C@H]1[C@@H]3C[C@@H](O)[C@](O)(C(=O)CO)[C@@]3(C)C[C@H](O)[C@@]12F do in these assays?
MITF TRPM1 inh: -11.9; KKLEB cytotox: -15.5; Shn3 inh set2: 5.9; HIF-2a block: 23.2; Peg3 promoter: -9.4; CF NFkB block: 76.8*

What do the screens show for `CCc1ccc(-c2cc(C(=O)Nn3cnnc3)c3ccccc3n2)cc1`?
MITF TRPM1 inh: 65.6*; KKLEB cytotox: -31.7; Shn3 inh set2: 15.3; HIF-2a block: 11.2; Peg3 promoter: 36.8; CF NFkB block: -0.9

Bioassay records (PubChem)
